# Screening results deposited in PubChem BioAssay by National Center for Advancing Translational Sciences (NCATS).
# The list is not random: actives were taken first. Their share in the collection is about 19%.
# KB-3-1 cytotox = kills parental KB-3-1 adenocarcinoma cells | actives 1.4% (n = 400,000) | AID 1347075 | KB-3-1 viability, CellTiter-Glo ATP luminescence, 72 h | Potency, µM (top dose mostly 46.1 µM), hits mostly cytotoxic; further: nearly all actives have a fitted effect of over 60% in size
#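 Screening of KB-3-1 cells (DMEM, 10% FBS, phenol-red free) ran from lowest to highest compound concentration; after 72 h at 37 °C viability was read luminescently and curves fitted.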
# HT1080 IDH1KD tx = HT-1080 IDH1 knockdown cell toxicity (counter line); Potency, µM (series often up to 46.1 µM), inactives show top-dose activity, negative = toxicity, usual class: cytotoxic; actives 2% (n = 360,000); AID 686971; HT-1080 IDH1 knockdown viability, ATP luminescence, 48 h;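 further: 0% = DMSO wells and -100% = cell-free medium wells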
#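 Assay cells: HT-1080 with IDH1 knockdown, 750 per well, RPMI/5% FBS. Exposure: 48 h at 37 °C following 2 h pre-incubation. Read: CellTiter-Glo luminescence; fitted concentration-response, curve class assigned.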
# KB-V1 cytotox = kills drug-selected multidrug resistant KB-V1 cells; AID 1347076; actives 3.4% (n = 400,000); KB-V1 MDR cells viability, CellTiter-Glo, 72 h; Potency, µM (series often up to 46.1 µM), most hits filed as cytotoxic; further: nearly all actives have a fitted effect of over 60% in size
#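 qHTS viability screen in drug-selected KB-V1 MDR cells: 72 h compound treatment at 37 degrees C, ATP luminescence end point.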
# HT1080NT lethal = kills 2HG-producing HT-1080-NT fibrosarcoma cells. HT-1080-NT fibrosarcoma viability, CellTiter-Glo ATP luminescence, 48 h. Potency, µM (doses to about 46.1 µM), for the others: at the top dose activity, negative = less viability, usual class: cytotoxic. actives 1.6% (n = 360,000);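 further: NT is the 2HG producing partner of a matched IDH1 knockdown line; 0% = DMSO-treated cells and -100% = media-only wells without cells; nearly all actives have a fitted effect of over 55% in size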
#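 Read-out is CellTiter-Glo luminescence after 10 minutes at room temperature, following 48 hours' compound treatment of HT-1080-NT cells (750 cells/well, RPMI, 5% FBS, 37 degrees C).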
# TDP1 cell noCPT = qHTS for Inhibitors of human tyrosyl-DNA phosphodiesterase 1 (TDP1): qHTS in cells in absence of CPT; DT40 Tdp1-/- hTDP1 cells, no CPT, ATP luminescence, 48 h; actives 15% (n = 420,000); Potency, µM (series often up to 46.2 µM), for inactives: at the highest dose activity change, negative = growth inhibition, usual class: inhibitors; further: nearly all actives have a fitted effect of over 55% in size
#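 Cells were dispensed at 400 per well, compounds added by pin tool, plates incubated ≥48 hr at 37 °C, then CellTiter-Glo added for 30 min at room temperature before luminescence reading. Line: DT40 Tdp1-/- complemented with hTDP1; camptothecin omitted.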
# TDP1 cell CPT = DT40-hTDP1 cell growth loss with CPT; chicken DT40 Tdp1-/-;hTDP1 cells + 20 nM CPT, ATP luminescence, 48 h; Potency, µM (doses to about 46.2 µM), for the others: at the highest dose activity change, negative = growth inhibition, usual class: inhibitors; actives 12% (n = 420,000); AID 686979; further: nearly all actives have a fitted effect of over 55% in size
#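 Chicken DT40 Tdp1-/- cells complemented with human TDP1, 400 cells/well, exposed to compounds plus 20 nM camptothecin for at least 48 h at 37 C; viability read as ATP content by CellTiter-Glo luminescence.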
# The depositor's hits bear a star; i = inactive; ? = inconclusive; · = no result shown; ! = not confirmed by another sample; [ ] = remark or other dose. The call rests on the fitted dose curve; in most records, active means well fitted curve in the direction sought with a large enough effect; inconclusive means small, poorly fitted or top-dose-only effect, or another doubt; inactive means no such curve, though single readings can be large; an effect the other way counts as inactive or inconclusive. Unless noted, on the % scale 0 is the no-effect control and ±100 the full control effect; potency means the concentration at half of the fitted maximal effect.
SMILES,KB-3-1 cytotox,HT1080 IDH1KD tx,KB-V1 cytotox,HT1080NT lethal,TDP1 cell noCPT,TDP1 cell CPT
Cc1cc(-c2ccccc2)nc(N(C)NC(=O)c2ccc(Cl)cc2)c1S(C)(=O)=O,i,-1%,?,-7%,21µM*,15µM*
Cc1cccc(-n2ccnc2SCC(=O)Nc2cc(C)on2)c1,i,15%,i,18%,?,?
O=c1[nH]c(C2CCN(S(=O)(=O)c3cccc(C(F)(F)F)c3)CC2)nc2c1nnn2Cc1cccc(F)c1,?,21µM*,?,21µM*,21µM*,18µM*
COc1ncnc(-c2ccccc2)c1-c1ccccc1,i,-3%,i,1%,15µM*,?
CC(C)(C)c1ccc(CC(=O)N2CCC2(C)C(=O)Nc2cccc3cccnc23)cc1 (centres undefined),i,?,i,?,23µM*,?
CCOc1ccccc1NC(=O)CN(CCc1ccccc1)S(=O)(=O)c1ccc(C)cc1,i,·,i,·,16µM*,?
CN1OC[C@@H]2CN(C(=O)C(C)(C)C)[C@H](c3cccc(Oc4ccccc4)c3)C[C@@H]21,i,10%,i,5%,?,-27%
CN1CCc2c(OCc3ccc(F)cc3)cccc2C1=O,i,-13%,?,-5%,?,-21%
CCCCn1c(N)c(N(CC)C(=O)CSc2nnnn2-c2cc(C)ccc2C)c(=O)[nH]c1=O,i,1%,?,-2%,-14%,4%
Cc1ccc(N2CCN(S(=O)(=O)c3ccc(Cl)c4ccccc34)CC2)c(C)c1,i,·,i,·,·,·
O=S(=O)(c1ccccc1C(F)(F)F)N1CCN(c2nc(-c3cccs3)nc3ccccc23)CC1,i,·,i,·,11µM*,13µM*
CC(=O)c1ccc(N2CCN(C(=O)CCCCn3c(=O)[nH]c4ccccc4c3=O)CC2)cc1,i,·,i,·,16µM*,13µM*
Cn1cc(Br)c(C(=O)N/N=C/c2cc3ccccc3nc2Cl)n1,i,-3%,i,-8%,21µM*,?
CC(C)(C)c1ccc(-n2ncc3c2CCCC3NC(=O)c2csnn2)cc1 (centres undefined),·,0%,·,1%,12µM*,?
CC(C)=CC(=O)N1CCC(Oc2cccc(C(=O)NCc3ccccn3)c2)CC1,i,1%,?,2%,?,-21%
CN(C)[C@@H]1C(=O)C(C(=O)NCN2CCCC2)=C(O)[C@@]2(O)C(=O)C3=C(O)c4c(O)cccc4[C@@](C)(O)C3C[C@@H]12 (some centres undefined),·,·,·,·,-1%[21.1 µM],-15%[21.1 µM]
COC(=O)c1ccc(C2c3c(oc4ccc(C)cc4c3=O)C(=O)N2Cc2ccc3c(c2)OCO3)cc1 (centres undefined),i,·,i,·,-3%,10%
Cc1nc([N+](=O)[O-])c(C(=O)OCc2ccccc2F)n1C,i,-2%,i,-1%,-12%,9%
CCN(CC)C(=O)CC(c1ccc(N(C)C)cc1)c1c(OC)cc(OC)c2ccc(=O)oc12 (centres undefined),i,0%,i,3%,-24%,?
CC1CCc2sc(C(=O)NNC(=S)NC3CC3)cc2C1 (centres undefined),i,25%,i,?,2%,-25%
CCOC(=O)c1ccc2nc(C)c(CCC(C)=O)c(Cl)c2c1,i,-3%,i,-5%,-2%,-8%
O=C(CC(CC(=O)c1ccccc1)c1ccccn1)c1ccccc1,i,-13%,i,1%,15µM*,?
